# Assay results as given in the supplement of paper PMC6555819.
# How the values were obtained:
# Assay in all cases: PBM binding z-score (relative to random genomic background probes); higher = stronger binding; sequences stand for … in GC…GCGATTGACAGCGTAGAATGAAGG
# [1] = test system: RARb homodimer (NR concentration 270 nM)
# Summary of the method: (§1)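 Random background probes are the reference for binding z-scores. These scores derive from regression-normalized fluorescence on custom Agilent 4×180K protein-binding microarrays incubated 1 h with ligand-free nuclear receptor dimers. Binding was detected with antibodies against each partner (one per run).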
# [2] = test system: RARg:RXRa (NR concentration 270 nM, RXRa partner concentration 90 nM)
# Summary of the method: as §1
# [3] = test system: RARg homodimer (NR concentration 270 nM)
# Summary of the method: as §1
# [4] = test system: RXRa DBDmut IVT, anti-RXR (DBD mutation: RXRa K156A/R161A, NR concentration 90 nM)
# Summary of the method: as §1
# [5] = test system: RXRa homodimer (NR concentration 180 nM)
# Summary of the method: as §1
# [6] = test system: THRa:RXRa (NR concentration 90 nM, RXRa partner concentration 90 nM)
# Summary of the method: as §1
# [7] = test system: THRa homodimer (NR concentration 90 nM)
# Summary of the method: as §1
# [8] = test system: VDR:RXRa (NR concentration 270 nM, RXRa partner concentration 90 nM)
# Summary of the method: as §1
# [9] = test system: VDR homodimer (NR concentration 270 nM)
# Summary of the method: as §1
Sequence,PBM binding z-score [1],PBM binding z-score [2],PBM binding z-score [3],PBM binding z-score [4],PBM binding z-score [5],PBM binding z-score [6],PBM binding z-score [7],PBM binding z-score [8],PBM binding z-score [9]
CTACCAAGGTGAACAAGGTCGTTGCTTACTATTC,2.09,1.83,1.34,1.73,2.12,3.15,2.03,6.16,2.89
CATTACGGGTCACTGACAGGTTATAGCATTTGGA,3.58,5.97,4.78,2.24,5.7,3.2,0.716,4,1.4
GATACAGGGTCAGCTAGGGGCCAGAGTATGGAAA,3.52,6.94,4.94,1.25,4.43,3.62,0.639,3.31,0.774
CTCGGAAGGTCGGTTGAGGTGAGTATACGGATAA,1.62,1.28,1.86,0.318,0.83,4.59,1.32,1,0.205
ATATGTAGGTTACATCCGGGTCCTTCAGGCTATG,0.958,0.862,0.764,0.474,1.07,1.51,0.753,0.695,0.68
TAGCCTAGGTCATTCAGGGCCCAGTATAGAAAGC,2.54,3.96,4.34,1.96,3.13,3.47,0.59,2.8,1.54
CAAACTAGGTCACCGGAAGGTCAGAGTCCGCATG,5.45,7.9,7.02,1.63,5.06,4.19,2.73,4.86,2.14
CCTTACGGGTCACAGACAGGTTATAGCATTTGGA,3.16,5.97,4.84,1.77,5.47,3.03,0.316,4.06,0.727
CGTCCAAGGTCATAGGAGGTCAGTCAAGACAGAT,5.57,6.78,7.57,3.37,6.76,5.43,3.34,6.72,4.33
ACTAGTTGGTCAGCTCAGGTCACACACAATTCGG,3.56,2.3,2.88,0.763,1.93,4.66,4.32,2.23,1.46
TCTTGTAGATCAAGCAGGTTACGAAAGCCTGAGT,0.377,0.206,-0.118,0.652,0.618,0.537,-0.421,0.633,-0.206
CCTAGCAGTCCAGGGTCACTCAAGCATTTCGCTT,2.5,2.77,2.03,1.07,3.27,2.95,1.64,2.69,1.7
TAGCCTAGGTAATGGGCCAGTATACCACGCGAAC,-0.381,-0.234,-0.0696,-1.16,-0.0912,-0.354,-0.5,-0.466,-0.715
GCTGCTAGGTCAACTGATGGTCAGCTATAGCTCG,3.72,5.34,5.69,1.79,3.41,3.03,1.11,1.82,-0.0243
ACTATTAGTTGACTTAGAGCAACCGATACGACGC,-0.15,0.294,0.597,0.671,0.318,0.0226,0.0225,-0.14,-0.0313
TCTTGTAGATCAAGCAAGTTAAGAAAGCCTGAGT,-0.703,-0.21,-0.386,0.582,-0.066,0.341,-0.759,0.328,-0.186
CCAACTGGGCCAAAGGTCATTGATTCCAATGCTC,4.44,5.57,4.82,1.61,5.9,3.07,0.791,4.72,2.39
GTACCAAGGTGAATAGGTCGATGATGAGTAGGCG,1.77,2.49,1.57,-0.426,1.86,1.52,0.425,0.674,0.182
ACTATTGGTTGACTTAGGGCAACCGATACGACGC,0.788,0.838,0.894,0.419,0.479,1.66,0.213,0.175,-0.0545
ATCGAAAGGTCGACGAGGTGAGTAGACACCGTTT,2.83,4.43,3.75,0.736,4.27,3.85,0.861,5.23,0.955
GGAACGAGGGCATTCGAGTAGATAGCATGGCGAT,0.0849,0.96,1.23,3.24,0.859,1.41,-0.662,0.958,1.51
AGAATGAGGTTATTAAGATCAAGGAATTGCGGTC,0.762,1.21,0.86,2.05,1.86,2.13,0.766,3.11,1.61
ACTATTATTTGACTTAGGGCAACCGATACGACGC,1.2,1.18,1.35,1.24,0.818,1.18,1.52,0.993,1.41
GCCGCTAGGTCAGGTTGGTCAGCTAACGGGTACG,2.77,2.62,3.67,0.508,1.1,1.81,0.524,0.54,0.312
GCAGACAGGGGAAACGCAGGTAACTCAGGGTGGC,-0.497,-0.368,-0.487,-0.47,-0.164,0.986,-0.308,-0.768,-0.688
CGTCCAAGGTAAAAGGTCAGTGAAGAGATGACGG,4.88,4.86,5.11,0.584,5.53,3.28,0.539,2.93,0.435

Sequence,PBM binding z-score [1],PBM binding z-score [2],PBM binding z-score [3],PBM binding z-score [4],PBM binding z-score [5],PBM binding z-score [6],PBM binding z-score [7],PBM binding z-score [8],PBM binding z-score [9]
ACTAGTTGGTCAGCTGAGGTCGCACACAATTCGG,2.35,1.52,1.76,0.828,1.46,4.25,2.58,2.2,1.32
TCTTGTAGATCAACAGGAGCTTAAGAAAGATCGA,-1.46,0.118,-0.187,-0.0794,-0.154,-0.552,-1.65,-0.21,-0.768
TGAATGAGGTTAAAGATCAGGGACCGTGGCGTCG,0.662,2.38,0.948,0.631,3.61,2.39,0.453,1.77,0.608
TCACATAGGTAATACAGGTGAAAGTCGGCATCTA,0.573,0.559,0.535,1.35,1.14,0.928,-0.0751,1.09,-0.296
ATACCAAGGTGATCGTGAGGTCGATGATACTAAC,1.82,2.16,1.22,0.391,1.36,3.09,1.95,1.9,1.21
ATATGTAGGTTATTGGGTCATTCAGTTTGCGCAT,3.06,3.09,2.45,1.61,2.89,2.85,2.41,4.55,3.17
CGTCCAAGGTCAATGCTAAGTCAGTGAAAGCATT,3.83,5.54,6.06,3.39,4.48,3.72,1.98,3.83,2.06
ATCGAAAGGTCGACGGTGAGTATACCCACCCGAA,2.53,4.19,3.92,0.878,4.27,1.88,-0.262,2.62,0.289
CGTCAAAGTTCAACTAAGGTATCGTAAAGCACGC,4.26,5.92,6.75,4.68,5.21,4.92,0.41,4.28,4.04
CGTCGAAGGTCAGAGAGGTCAGTGAATGCCGAGT,5.14,6.51,7.29,2.6,5.68,3.85,1.32,7.5,5.14
TACCCTAGGTCATGCGGGCCAGTATAGTGTCGGC,3.28,4.07,4.89,0.8,3.33,3.18,1.48,3.23,1.26
ACTAGATGGTCAGCTGAGGTCACACACAATTCGG,4.52,4.38,4.75,1.45,4.78,5.09,5.1,4.7,3.61
ACTATTGGTTGAGACGAGGGCAACCGATAGGTTG,1.15,0.833,0.715,0.116,0.596,2.69,0.731,0.873,1.02
TGAATGAGGTAAAAGATCAGGGAACGTGGCGTCG,-0.605,0.328,0.294,-0.708,0.851,1.3,-0.2,-0.131,-0.398
GCTTGTAGATCAAGCTTAAGAAAGACTAAGCTAA,-1.31,-0.516,-0.459,-0.635,-0.645,-0.583,-1.48,-0.459,-0.457
TAGCCTAGGTCAGATCGGGACAGTATACGCTATA,2.11,2.85,3.78,-0.412,1.76,4.67,0.686,1.23,-0.152
GGAACGCGGGCATTCGAGTTGATAGCATGGCGAT,-0.894,-0.144,-0.0858,0.211,-0.381,0.468,-1.25,-0.234,0.00818
CCGACTGGGGCATAAGGTTACCAAAAGCCAGCCC,1.97,1.72,0.905,-0.369,1.3,2.24,1.14,0.198,0.0369
TCAGATAGGTGAAGGTAACTCAGGTACGCAGTCG,0.689,0.578,0.814,1.22,1.08,1.17,0.217,0.796,0.382
CGTCCAAGGTCAATGCTAGGTTAGTGAAAGCATT,2.54,6.12,6.16,3.86,4.75,3.91,2.27,4.02,2.58
CGAACTAGGTCAAGGAGAGTGAATCTCCGCACGC,2.9,3.91,4.76,1.44,2.85,2.28,0.799,1.33,-0.00315
ACAGACAGGTGAGTGAATGTAACTCAGCTGGACG,-0.316,0.386,0.453,-0.311,0.676,0.0176,-0.644,-0.36,-0.199
CCTCGGAGGACAGAATGTCAGAGCTGTCCGCTTT,-0.0927,-0.321,0.175,-0.282,-0.66,-0.251,-0.615,-0.778,-0.654
TCTGCTAGGTCAACGATGGTCATCTAATCTGCTA,3.5,4.05,4.69,1.07,2.9,3.45,0.805,2.16,-0.118
AGATGTAGGTTAGCTGGGGTCATTCAGACTAGGC,3.53,3.96,2.72,1.78,5.24,5.05,3.03,5.98,4.8
CCTGCTACGTCAATGGTCAGCTAAAGCAGCTCGC,0.4,-0.424,-0.342,0.29,-0.492,-0.534,-0.374,-0.379,-0.434
